Assay results reported in PMC5540273 (PLoS ONE, 2017).

Tests used:
Settings in all cases: concentration: 1 μM, replicates: in singlicate; n = 1
[1] = test system: MARK4
[2] = test system: MAST1
[3] = test system: T1, MEK1
T1 construct: gene MAP2K1

[4] = test system: T2, MEK2
T2 construct: gene MAP2K2

[5] = test system: T3, MEK3
T3 construct: gene MAP2K3

[6] = test system: T4, MEK4
T4 construct: gene MAP2K4

[7] = test system: T5, MEK5
T5 construct: gene MAP2K5

[8] = test system: T6, MEK6
T6 construct: gene MAP2K6

[9] = test system: MELK
[10] = test system: MERTK
[11] = test system: MET
[12] = test system: T7, MINK
T7 construct: gene MINK1

[13] = test system: MKK7
[14] = test system: MKNK1
[15] = test system: MKNK2
[16] = test system: T8, MLCK
T8 construct: gene MYLK3

[17] = test system: T9, MLK1
T9 construct: gene MAP3K9

[18] = test system: MLK2
[19] = test system: MLK3
[20] = test system: MRCKA
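Also: KINOMEscan kinase panel screen.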

SMILES	%Inh [1] [%]	%Inh [2] [%]	%Inh [3] [%]	%Inh [4] [%]	%Inh [5] [%]	%Inh [6] [%]	%Inh [7] [%]	%Inh [8] [%]	%Inh [9] [%]	%Inh [10] [%]	%Inh [11] [%]	%Inh [12] [%]	%Inh [13] [%]	%Inh [14] [%]	%Inh [15] [%]	%Inh [16] [%]	%Inh [17] [%]	%Inh [18] [%]	%Inh [19] [%]	%Inh [20] [%]
Nc1ncnc2c1ncn2-c1ccc(Cl)cc1 [AH2635]	13	0	0	0	0	12	48	0	0	10	0	0	0	26	24	0	0	18	15	0
Cc1nn2c(=O)cc(N3CCOCC3)nc2n1Cc1cccc(Cl)c1Cl [GSK2342769]	0	2	0	0	0	31	0	0	8	10	1	0	0	0	4	7	0	0	0	10
COc1ccc(-c2coc3ccc(-c4nnc(SCc5cccc(C#N)c5)o4)cc23)cc1	13	31	4	13	0	38	21	16	11	0	0	9	17	20	2	2	0	18	11	0
COc1cc2ncn(-c3cc(OCc4ccncc4)c(C(N)=O)s3)c2cc1OC [GSK336313]	0	0	3	4	0	8	88	44	0	0	0	15	19	5	2	0	0	0	19	0
CC(C)(C)c1ccc(C(=O)Nc2cn3cc(-c4ccccc4)ccc3n2)cc1	0	0	0	45	25	0	75	0	0	0	0	36	0	0	13	14	0	0	0	0
Cc1c(Cn2c(C)nn3c(=O)cc(N4CCO[C@H](C)C4)nc23)cccc1C(F)(F)F [GSK2373690]	0	0	0	0	0	12	1	0	0	14	0	0	0	3	9	9	0	14	3	0
Fc1cccc(CSc2nnc(-c3ccc4c(c3)CCO4)o2)c1	0	0	3	5	6	5	14	0	0	2	10	5	6	3	4	7	0	0	0	0
O=C(NCc1cccs1)c1cc(C(=O)c2c(Cl)cccc2Cl)c[nH]1 [GW823670]	0	0	4	25	1	0	7	5	26	0	5	0	0	0	0	0	10	13	0	0
O=C(Nc1n[nH]c2nc(-c3ccccc3)c(Cl)cc12)C1CC1 [SB-734909]	25	12	11	0	45	24	50	0	0	0	0	28	0	17	8	26	0	0	0	0
Nc1n[nH]c2ncc(-c3ccccc3)cc12 [SB-517081]	0	0	0	1	0	0	85	4	0	0	0	11	0	53	88	0	17	0	0	3
Cc1ccccc1COc1cc(-n2cnc3cc(Cl)ccc32)sc1C(N)=O [GW813349]	8	0	6	14	19	0	59	0	33	16	24	35	0	2	0	0	11	9	0	29
CCCNC(=O)Nc1ccc(Oc2ncnc3ccn(C)c23)cc1	9	0	0	0	0	10	61	14	7	13	8	1	0	23	0	0	6	6	0	3
Cl.c1ccc(Cn2cnc3cc(Nc4ncnc5ccccc45)ccc32)cc1 [GW272142]	0	0	0	0	0	8	56	0	13	10	33	0	17	0	6	0	0	0	11	16
COC(=O)c1c(-c2ccccc2)c2cc(C)ccc2c(=O)n1Cc1ccccc1	0	0	0	0	0	0	0	10	0	0	0	0	0	0	0	0	0	0	0	0
CCc1nc(-c2cccc(C)c2)c(-c2ccncc2)s1	0	0	2	48	23	0	34	0	0	0	4	50	0	0	16	6	0	0	17	0
Cc1nnc(-c2ccc3ncn(-c4ccc(S(C)=O)cc4)c3c2)o1 (stereo not drawn)	0	0	2	22	15	8	0	13	13	1	0	14	12	0	20	11	0	0	0	0
Nc1n[nH]c2nnc(-c3ccccc3)c(-c3ccccc3)c12 [GW554060]	0	9	0	0	5	14	30	0	18	0	0	0	7	11	49	0	0	0	8	4
CCC(=O)c1c(-c2ccccc2)c2cc(Cl)ccc2c(=O)n1Cc1cc(S(C)(=O)=O)n(CC(N)=O)n1	5	0	1	40	0	0	15	0	0	0	0	14	0	0	0	0	0	10	1	0
FC(F)(F)c1ccc(-c2ncn(CCCN3CCOCC3)c2-c2ccncc2)cc1 [SB-217780]	20	23	0	0	27	3	33	0	2	0	4	0	0	16	58	0	0	2	5	0
CN1C(=O)C(Nc2cc(Cl)c(O)c(Cl)c2)=C(c2ccc(Cl)cc2)C1=O [SB-404321]	0	41	0	0	29	0	25	0	0	30	0	0	0	38	19	0	0	0	0	5
COc1ccc(CNC(=O)NC2CCN(c3ccnc(Nc4ccc(F)cc4)n3)C2)cc1 (stereo not drawn) [GSK1379706]	3	53	29	21	0	28	25	12	21	39	0	80	10	0	0	8	0	0	17	16
